Experimental findings from publication PMC4336329 (PLoS ONE, 2015) are described below.

SMILES strings stand for the structures. The whole screen tested about 310,000 compounds, of which about 14,000 (4.5%) showed an effect of 50% or more. Effects have a minus sign here. Many of the other results were omitted from the sample, so strong results are more common in it than they were.
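Further: peak tail current of the secondary pulse compared with the same well before compound.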

human ether-à-go-go-related gene (hERG) potassium channel, sequence (Q12809 whole entry, looked up): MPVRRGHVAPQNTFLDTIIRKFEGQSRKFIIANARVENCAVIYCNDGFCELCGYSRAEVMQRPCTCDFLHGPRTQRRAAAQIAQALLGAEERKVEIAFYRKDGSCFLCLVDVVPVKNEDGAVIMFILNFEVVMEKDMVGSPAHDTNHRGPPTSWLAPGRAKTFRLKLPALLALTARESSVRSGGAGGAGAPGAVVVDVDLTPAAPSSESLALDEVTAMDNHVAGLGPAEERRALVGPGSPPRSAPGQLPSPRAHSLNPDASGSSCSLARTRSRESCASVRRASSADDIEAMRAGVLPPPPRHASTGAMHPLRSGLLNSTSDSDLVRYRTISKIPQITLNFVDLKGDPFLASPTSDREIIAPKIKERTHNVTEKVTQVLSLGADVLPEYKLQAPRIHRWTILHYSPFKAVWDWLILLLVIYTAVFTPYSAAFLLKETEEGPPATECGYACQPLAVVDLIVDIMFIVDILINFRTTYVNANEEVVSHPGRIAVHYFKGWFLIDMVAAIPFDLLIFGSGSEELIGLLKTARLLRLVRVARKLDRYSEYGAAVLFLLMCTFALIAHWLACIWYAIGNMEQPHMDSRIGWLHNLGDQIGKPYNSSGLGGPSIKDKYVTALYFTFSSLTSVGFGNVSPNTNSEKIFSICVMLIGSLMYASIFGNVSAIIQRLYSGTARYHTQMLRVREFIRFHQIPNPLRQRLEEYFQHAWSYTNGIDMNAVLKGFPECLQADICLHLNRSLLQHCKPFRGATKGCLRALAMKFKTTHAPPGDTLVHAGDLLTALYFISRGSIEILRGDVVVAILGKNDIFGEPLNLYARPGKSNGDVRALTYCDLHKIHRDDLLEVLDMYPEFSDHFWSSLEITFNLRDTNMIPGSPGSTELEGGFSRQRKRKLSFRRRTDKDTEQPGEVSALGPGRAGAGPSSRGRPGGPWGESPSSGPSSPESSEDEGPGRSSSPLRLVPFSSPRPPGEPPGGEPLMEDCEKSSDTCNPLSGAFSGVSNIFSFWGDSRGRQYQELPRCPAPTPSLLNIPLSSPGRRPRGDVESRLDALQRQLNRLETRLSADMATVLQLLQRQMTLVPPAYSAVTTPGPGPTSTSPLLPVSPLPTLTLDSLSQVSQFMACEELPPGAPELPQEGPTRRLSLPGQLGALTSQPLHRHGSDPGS

The assay addresses human ether-à-go-go-related gene (hERG) potassium channel (human, UniProt Q12809). Nature of the assay: primary screen, population patch clamp on CHO cells stably expressing hERG; higher = less effect of the substance.
In the case of `CC(C)Cn1c(N)c(C(=O)COC(=O)CN2C(=O)C3CC=CCC3C2=O)c(=O)n(C)c1=O` (centres unmarked), the “hERG current change (%, negative = inhibition) at 10uM” value was -4.23%.

`CCNC(=S)N1CCN(C(c2ccccc2)c2ccccc2)CC1`: the “hERG current change (%, negative = inhibition) at 10uM” value was 2.6%. For the compound `CCCc1c(C)c2cc(C)ccc2[nH]c1=O`, the “hERG current change (%, negative = inhibition) at 10uM” value was -25.3%. Then `CCCCn1c(N)c(N(CCOC)C(=O)COC(=O)c2cc(CC)c(C)s2)c(=O)[nH]c1=O`, with 22%; and `Oc1ccccc1N1CCN(CC(O)COCc2ccccc2Cl)CC1` (centres unmarked), with -42%. As for `CCOc1ccc2c(c1)nc(C)n2C`, the “hERG current change (%, negative = inhibition) at 10uM” value is 11.7%. Then `COc1ccc(CN2C=C3C(=O)C(C)(OC(=O)CCc4ccccc4)C(=O)C=C3C=C2c2ccc(C#N)cc2)cc1` (centres unmarked), with -31.7%; and `CCOC(=O)N1CCN(C(=O)COc2ccc(S(=O)(=O)NC3CCCCC3)cc2C)CC1`, with -16.9%. With `COc1ccc(CN2CCN(Cc3ccc(OC)c(OC)c3OC)CC2)cc1.O=C(O)C(=O)O`, the “hERG current change (%, negative = inhibition) at 10uM” value is given as -41.3%. In the case of `COc1ccc(-c2csc(Nc3cccc(C)n3)n2)cc1C` it was 5.87%; in that of `Cc1cccc(CN2CCC(n3nccc3NC(=O)c3ccccc3C)CC2)n1`, -19.9%.

In the case of `O=C(NCCN1C(=O)S/C(=C\c2ccc(OC(F)F)cc2)C1=O)c1cnccn1`, the “hERG current change (%, negative = inhibition) at 10uM” value is reported as -57.1%. `NC(=O)c1cccc([N+](=O)[O-])c1`: the “hERG current change (%, negative = inhibition) at 10uM” value was 5.64%.

Consider `Cc1ccccc1CN1C2=NCCN2c2ccccc21.Cl`, for which the “hERG current change (%, negative = inhibition) at 10uM” value is reported as -53.7%. In the case of `C=C1CCC[C@]2(C)C[C@H]3OC(=O)C(CNC(C)CC)[C@H]3CC12` (some centres unmarked) it was 0.523%; in that of `Cc1ccc(SCc2cn3cccnc3n2)cc1`, 11.1%; in that of `N#Cc1nc(-c2ccco2)oc1NCCN1CCOCC1`, 7.46%. Then `O=C(NCc1ccccc1Cl)c1ccc(CS(=O)Cc2ccc(Cl)cc2)o1` (centres unmarked), with -46.9%; and `Cc1cnc(NC(=O)C(C)N2CCN(C)CC2)s1.O=C(O)C(=O)O` (centres unmarked), with 20.7%; and `CCOC(=O)c1ccc(NC(=O)NCc2ccccc2)cc1`, with -9.51%.

For the compound `COc1ccc(CN2CCC(N(CCc3ccccc3)Cc3ccccc3)CC2)c(OC)c1.O=C(O)C(=O)O`, the “hERG current change (%, negative = inhibition) at 10uM” value is listed as -74.5%. In the case of `Cn1cnnc1Sc1cc(N2CCN(S(=O)(=O)c3ccc(Cl)c(Cl)c3)CC2)ccc1[N+](=O)[O-]` it was -10.6%.

Regarding `NNc1nnnc2c1sc1nc(N3CCOCC3)c3c(c12)CCCC3`, the “hERG current change (%, negative = inhibition) at 10uM” value is given as 5.3%. On to `COc1cc(C(=O)Nc2cccnc2)cc(OC)c1OC`, for which the “hERG current change (%, negative = inhibition) at 10uM” value is reported as 16.3%. Then `CC(C)CCC(CCN1CCCC1)c1ccc2c(c1)OCO2.O=C(O)C(=O)O` (centres unmarked), with -78.1%.

For `CC(C)CN1CCC(CNC(=O)CCc2nnc(Cc3c[nH]c4ccccc34)o2)CC1`, the “hERG current change (%, negative = inhibition) at 10uM” value is -1.27%. In the case of `Cc1cccc(NC(=O)Cc2c(F)cccc2Cl)n1` it was 5.01%; in that of `O=C(NCCN1CCCC1)C1(S(=O)(=O)c2ccc(Cl)cc2)CC1`, 11.7%.

Turning to `CCOc1cccc(OCC)c2c(C)[n+](CC3CCCO3)c(C)c1-2.[O-][Cl+3]([O-])([O-])[O-]` (centres unmarked), the “hERG current change (%, negative = inhibition) at 10uM” value worked out at -36.9%.

Consider `C=CCN(CC=C)Cc1c(O)ccc2c1oc(=O)c1ccccc12`, for which the “hERG current change (%, negative = inhibition) at 10uM” value is given as -71.6%. `Cc1nc(CCNC(=O)CC2C(=O)NCCN2Cc2ccc(F)cc2)sc1C` (centres unmarked): the “hERG current change (%, negative = inhibition) at 10uM” value was determined as 12.3%. Then `CC1CCCCN1CCCNC(=O)c1cc(Br)c(Br)[nH]1` (centres unmarked), with -64.9%; and `CCOC(=O)CSc1nc2ccccc2c(=O)n1CC`, with -14.6%. Then `Cn1c(N2CCC(C(N)=O)CC2)nc2c1c(=O)n(Cc1ccc(Br)cc1)c(=O)n2C`, with -57.3%; and `NC1=C([N+](=O)[O-])C(c2ccc3c(c2)OCO3)c2c(c3ccccc3oc2=O)O1` (centres unmarked), with -21.3%; and `CN(C)Cc1nc2c([nH]1)c(=O)n(C)c(=O)n2C`, with -0.353%. `Cc1ccc(C(=O)N2CCN(c3ccc([N+](=O)[O-])cc3-n3cccc3)CC2)cc1`: the “hERG current change (%, negative = inhibition) at 10uM” value is recorded as -56.4%. As to `CC(C)CN1CCN(Cc2cccn2-c2ccccn2)CC1CCO` (centres unmarked), the “hERG current change (%, negative = inhibition) at 10uM” value is -55.9%.

Consider `CCc1nnc(NC(=O)Cc2ccc(Br)cc2)s1`, for which the “hERG current change (%, negative = inhibition) at 10uM” value was 12.4%. For `CCCn1nnc(NC(=O)c2ccc(Cl)cc2Cl)n1`, the “hERG current change (%, negative = inhibition) at 10uM” value is recorded as 2.23%. Regarding `CN(Cc1ccccc1)C(=O)COC(=O)c1cc(S(=O)(=O)N(C)C)ccc1N1CCCC1`, the “hERG current change (%, negative = inhibition) at 10uM” value is listed as 1.93%. In the case of `CCc1ccc(/C=N/NC(=O)c2cc(-c3ccccc3OC)nc3ccccc23)s1` it was 9.69%; in that of `OC(COc1ccc(OCC(O)CN2CCCCC2)cc1)CN1CCCCC1` (centres unmarked), 15.9%.

For `CC(=O)n1cc([C@H]2C=C(C(=O)NCc3ccccc3)O[C@@H](OCc3ccc(CO)cc3)C2)c2ccccc21`, the “hERG current change (%, negative = inhibition) at 10uM” value turned out to be 15.6%. On to `Cc1ccc(C)c(N2CCN(CCCNC(=O)Cn3cccc3C(=O)c3ccccc3C)CC2)c1`, for which the “hERG current change (%, negative = inhibition) at 10uM” value is listed as -74%. Regarding `O=C(CSc1nc2ccccc2o1)NC1CCCC1`, the “hERG current change (%, negative = inhibition) at 10uM” value is 16.5%. In the case of `Oc1ccccc1CN1CCCC(N2CCc3ccccc3C2)C1` (centres unmarked) it was -38.8%; in that of `O=C1Nc2ccc(S(=O)(=O)N3CCCC3)c3cccc1c23`, -7.57%; in that of `Cc1nc(NNC(=O)c2ccc([N+](=O)[O-])cc2)cc(-c2ccccc2)n1`, -50.8%. Then `O=C(NCc1ccccc1)/C(=C\c1ccccc1)NC(=O)c1ccco1`, with -21.7%; and `CCN(Cc1ccccc1)S(=O)(=O)c1ccc(C(=O)N(CCCN(C)C)c2nc3cc(OC)ccc3s2)cc1.Cl`, with -58.3%; and `CCOc1ccc(-c2nc(C)c(C(C)=O)n2O)cc1`, with -0.685%. With `O=C(CCC(=O)c1cccs1)NCc1cccc(C(F)(F)F)c1`, the “hERG current change (%, negative = inhibition) at 10uM” value is on record as -7.88%. As to `CC1=C(C(=O)Nc2ccccn2)C(c2ccc(F)cc2)n2ncnc2N1` (centres unmarked), the “hERG current change (%, negative = inhibition) at 10uM” value amounted to -13.1%.

In the case of `Fc1ccc(N2CCN(C3=Nc4cccc5cccc3c45)CC2)cc1`, the “hERG current change (%, negative = inhibition) at 10uM” value is given as -77%.

Take `COc1cc2c(cc1OC)CN(Cc1cc(OC)c(O)c(OC)c1)CC2`: the “hERG current change (%, negative = inhibition) at 10uM” value is recorded as -14%. For the compound `COc1cccc(CNc2nc3ccccc3n2CCN2CCCCC2)c1`, the “hERG current change (%, negative = inhibition) at 10uM” value is given as -59.3%.

Turning to `COc1ccc2c(C)cc(SC3CCOC3=O)nc2c1` (centres unmarked), the “hERG current change (%, negative = inhibition) at 10uM” value is on record as -0.712%. `CCOP(=O)(c1ccccc1)c1nc(-c2ccccc2C)oc1N1CCCCC1` (centres unmarked): the “hERG current change (%, negative = inhibition) at 10uM” value came out at 0.633%. Then `O=C(CN1CCN(C(c2ccccc2)c2ccccc2)CC1)N1CCOCC1.O=C(O)C(=O)O`, with -22.3%. In the case of `N/C(=N\OC(=O)c1cccc(Br)c1)c1ccc([N+](=O)[O-])cc1` it was 17.7%. Turning to `Cc1ccc(NC(=O)COC(=O)[C@H](C)NC(N)=O)c(C)c1`, the “hERG current change (%, negative = inhibition) at 10uM” value is on record as 15.1%. For `CCOc1ccccc1CN1CCC(N2CCC(C(=O)NC3CC3)CC2)CC1`, the “hERG current change (%, negative = inhibition) at 10uM” value turned out to be 1.53%. In the case of `COc1ccc(CNCCc2ccc3c(c2)OCO3)cc1Br.O=C(O)C(=O)O` it was -50.5%; in that of `Oc1ccccc1-c1nc(NC2CCCC2)c2ccccc2n1`, 17.8%.
